Values quoted from earlier work as cited in PubChem BioAssay AID977608.
In all, about 4,300 compounds went through this assay and about 4,300 (100%) were called active. No cut-off is given here; in the data, nearly all actives have IC50 up to about 1400 µM. The set was probably picked from earlier hits. Some of the results follow. Where a SMILES comes first, the peptide text is derived from it. Square brackets hold non-standard residues; d marks the D form. Peptide text beside a SMILES is read from it. β3hR = N=C(N)NCCC[C@H](N)CC(=O)O; β3hE = N[C@@H](CCC(=O)O)CC(=O)O; β3hQ = NC(=O)CC[C@H](N)CC(=O)O; β3hD = NC(CC(=O)O)CC(=O)O; β3hA = C[C@H](N)CC(=O)O

Experiment: literature IC50 values for PDB complexes, PDB-derived complexes (AID 977608)
Settings: PDB protein-ligand complexes

Question: With CC(C)C[C@H](NC(=O)[C@H](CC(C)C)NC(=O)[C@H](CC(C)C)NC(=O)[C@H](CCCCN)NC(=O)[C@H](CCCCN)NC(=O)[C@H](CC(C)C)NC(=O)[C@H](CC(C)C)NC(=O)[C@H](CO)NC(=O)[C@@H]1CCCN1)C(=O)N[C@@H](C)C(=O)N1CCC[C@H]1C(=O)N[C@@H](C)C=O (H-PSLLKKLLLAPA-aldehyde) as the compound, how does the IC50 (protein: PPARgama, PDB entry 3cs8) read?
Answer: 1.7 µM (active)

Question: With CC(C)C[C@H](NC(=O)[C@@H](O)CC(=O)O)C(=O)NCCCCNC(N)N as the compound, how does the IC50 (protein: Streptopain, PDB entry 4d8e) read?
Answer: 0.098 µM (active)

Question: With CCC(CC)[C@H](NC(C)=O)[C@@H]1[C@H](O)[C@@H](C(=O)O)C[C@H]1NC(N)N as the compound, how does the IC50 (protein: Neuraminidase, PDB entry 4mwv) read?
Answer: 0.0004 µM (active)

Question: What about the IC50 (protein: Neuraminidase, PDB entry 4mx0) of the same compound?
Answer: 0.185 µM (active)

Question: With CC(C)Oc1ccc(-c2ccnc(NC([P+](O)(O)O)[P+](O)(O)O)c2)cc1 as the compound, how does the IC50 (protein: human farnesyl pyrophosphate synthase (FPPS), PDB entry 4h5c) read?
Answer: 0.028 µM (active)

Question: Which IC50 (protein: Dihydropteroate Synthase, PDB entry 4d9p) does the source give for C[C@H](CC(=O)O)C1NN(C)C2N=C(N)NC(=O)C2C1O (some centres undefined) here?
Answer: 145 µM (active)

Question: Which IC50 (protein: Orotidine 5'-phosphate decarboxylase, PDB entry 3vi2) does the source give for COc1ccc(C(=O)CCC(=O)O)c(O)c1 here?
Answer: 170 µM (active)

Question: With CN1CCN(c2ccc(-c3ccncc3-c3cc(F)c(O)c(F)c3)cc2)CC1 as the compound, how does the IC50 (protein: Ribosomal protein S6 kinase alpha-3 RSK2, PDB entry 4nus) read?
Answer: 0.005 µM (active)

Question: For CCCn1cnc2c1c(=O)n(CCCCC(C)=O)c(=O)n2C, which IC50 (protein: Chitinase A(W275G mutant), PDB entry 3as2) is on record?
Answer: 360 µM (active)

Question: Which IC50 (protein: Human testis angiotensin converting enzyme, PDB entry 4bzr) does the source give for CC[C@H](C)[C@H](NC(C)=O)C(=O)N[C@@H](Cc1ccc(O)cc1)C(=O)N[C@@H](Cc1ccc(O)cc1)[P+](O)(O)O here?
Answer: 0.025 µM (active)

Question: For O=C(NCc1cccc(O)c1)Nc1nc(-c2ccncc2)cs1, which IC50 (protein: Rho-associated protein kinase 1, PDB entry 3twj) is on record?
Answer: 0.0145 µM (active)

Question: For C[C@@H]1COC[C@@H](C)[N+]1=C1CC(=O)N2CC[C@@H](C(F)(F)F)[N+](Cc3ccc(Cl)s3)=C2N1, which IC50 (protein: PHOSPHATIDYLINOSITOL 3-KINASE CATALYTIC SUBUNIT TYPE 3 Vsp34, PDB entry 4uwk) is on record?
Answer: 0.001 µM (active)

Question: Which IC50 (protein: PHOSPHATIDYLINOSITOL 3-KINASE CATALYTIC SUBUNIT TYPE 3 Vsp34, PDB entry 4uwg) does the source give for CC(C)OCC[N+]1=C2NC(=[N+]3CCOCC3)CC(=O)N2CC[C@H]1C(F)(F)F here?
Answer: 0.007 µM (active)

Question: Which IC50 (protein: Macrophage Migration Inhibitory Factor (MIF), PDB entry 2ooz) does the source give for O/N=C/c1ccc(O)cc1 here?
Answer: 7 µM (active)

Question: For CC(C)[C@H]1[C@H](C(=O)N2CCC[C@H]2C(=O)N(C)C)SC2=N[C@@](C)(c3ccc(Cl)cc3)[C@@H](c3ccc(Cl)cc3)N21, which IC50 (protein: E3 ubiquitin-protein ligase Mdm2, PDB entry 3vzv) is on record?
Answer: 0.0092 µM (active)

Question: With CC(C)C[C@H](N[P+](O)(O)O[C@@H]1O[C@@H](C)[C@H](O)[C@@H](O)[C@H]1O)C(=O)N[C@@H](Cc1c[nH]c2ccccc12)C(=O)O as the compound, how does the IC50 (protein: human neutral endopeptidase (Neprilysin), PDB entry 1dmt) read?
Answer: 0.002 µM (active)

Question: For O=C1N=C(c2ccccc2)C=CC1O (centres undefined), which IC50 (protein: Polymerase PA, PDB entry 4m5o) is on record?
Answer: 0.38 µM (active)

Question: For Nc1csc2nccnc12, which IC50 (protein: Dengue virus 3 non-structural protein 5, PDB entry 4ctk) is on record?
Answer: 10000 µM (active)

Question: With O[C@@H]1[C@@H](CO[P+](O)(O)O)O[C@](O)(CO[P+](O)(O)O)[C@H]1O as the compound, how does the IC50 (PDB entry 4fxf) read?
Answer: 6.5 µM (active)

Question: Which IC50 (protein: Penicillin-binding protein 3, PDB entry 4kqo) does the source give for CCN1CCN(C(=O)N[C@@H](C(=O)N[C@H](C=O)[C@@H]2N[C@@H](C(=O)O)C(C)(C)S2)c2ccccc2)C(=O)C1=O here?
Answer: 0.166 µM (active)

Question: For CCN1CCN(C(=O)N[C@@H](C(=O)N[C@H](C(=O)O)[C@H]2N[C@@H](C(=O)O)C(C)(C)S2)c2ccccc2)C(=O)C1=O, which IC50 (protein: Penicillin-binding protein 3, PDB entry 4kqq) is on record?
Answer: 126 µM (active)

Question: And the IC50 (protein: Penicillin-binding protein 3, PDB entry 4kqr)?
Answer: 126 µM (active)

Question: For CC(=O)Nc1cc(Oc2ccc3c(ccn3C(=O)Nc3ccc(CN4CCN(C)CC4)c(C(F)(F)F)c3)c2)ncn1, which IC50 (protein: Tyrosine-protein kinase JAK2, PDB entry 3ugc) is on record?
Answer: 0.947 µM (active)

Question: With N#C[C@@H](Cc1cccc(C(=O)c2c[nH]c3ncccc23)c1)C(N)=O as the compound, how does the IC50 (protein: Ribosomal protein S6 kinase alpha-3, PDB entry 4jg7) read?
Answer: 0.12 µM (active)

Question: Which IC50 (protein: Serine protease NS3, PDB entry 4ktc) does the source give for O=C(N[C@H]1CCCCCCC[C@@H]2C[C@@]2(C(=O)NS(=O)(=O)C2CC2)NC(=O)[C@@H]2C[C@@H](OC(=O)N3CCc4ccccc4C3)CN2C1=O)OC1CCCC1 here?
Answer: 0.001 µM (active)

Question: Which IC50 (protein: Peptide Deformylase from Staphylococcus aureus, PDB entry 1q1y) does the source give for CCCCC[C@H](CC(=O)NO)C(=O)N[C@H](C(=O)N1CCC[C@H]1C(=O)O)C(C)C here?
Answer: 0.02 µM (active)

Question: With H-MHRVSAALEEANKVFL-OH as the compound, how does the IC50 (protein: Maltose ABC transporter periplasmic protein, Nuclear receptor subfamily 0 group B member 2 chimeric construct MBP-SHP, PDB entry 4nuf) read?
Answer: 5 µM (active)

Question: Which IC50 (protein: HLA class I histocompatibility antigen, A-2 alpha chain HLA-A*0201, PDB entry 4u6y) does the source give for H-FLNKDLEVDGHFVTM-OH here?
Answer: 0.083 µM (active)

Question: Which IC50 (protein: HLA class II histocompatibility antigen, DR alpha chain, PDB entry 4ov5) does the source give for H-GSDARFLRGYHLYA-OH here?
Answer: 0.0369 µM (active)

Question: With O=C(Nc1ccccc1N1CCNCC1)c1csc(-n2ncc3ccccc32)n1 as the compound, how does the IC50 (protein: Serine/threonine-protein kinase Chk1, PDB entry 4hyi) read?
Answer: 0.003 µM (active)

Question: With CN1C(=O)N[C@H](Cc2c[nH]c3c(Cl)cccc23)C1=O as the compound, how does the IC50 (protein: Receptor-interacting serine/threonine-protein kinase 1 (C34A, C127A, C233A, C240A mutation), PDB entry 4ith) read?
Answer: 0.317 µM (active)

Question: With CCN(CC)CCOc1cccc2oc3c4c(O)c5c(=O)c(C)c6c(c5c3nc12)C(=O)[C@@](C)(OCC[C@H](OC)[C@@H](C)[C@@H](OC(C)=O)[C@H](C)[C@H](O)[C@H](C)[C@@H](O)[C@@H](C)CCC[C@@H](C)C(=O)N4)O6 as the compound, how does the IC50 (protein: DNA-directed RNA polymerase subunit alpha, PDB entry 4kn4) read?
Answer: 0.057 µM (active)

Question: For CO[C@H]1CCO[C@@]2(C)Oc3c(C)c(=O)c4c(O)c(c5oc6cccc(OCCCCN7CCN(CCn8ccnc8)CC7)c6nc5c4c3C2=O)NC(=O)[C@H](C)CCC[C@H](C)[C@H](O)[C@@H](C)[C@@H](O)[C@@H](C)[C@H](OC(C)=O)[C@@H]1C, which IC50 (protein: DNA-directed RNA polymerase subunit alpha, PDB entry 4kn7) is on record?
Answer: 0.024 µM (active)

Question: Which IC50 (protein: fusion protein of mouse and human Mcl-1, PDB entry 4bpj) does the source give for CC[C@H](C)[C@H](NC(=O)[C@H](C)N)C(=O)N[C@H](C)C(=O)N[C@@H](C)C(=O)N[C@@H](CCC(N)=O)CC(=O)N[C@@H](CC(C)C)C(=O)N[C@@H](CCCN=C(N)N)C(=O)N[C@@H](CCCN=C(N)N)CC(=O)N[C@@H](CCSC)C(=O)N[C@@H](C)C(=O)N[C@@H](CC(=O)O)C(=O)N[C@@H](CC(=O)O)CC(=O)N[C@@H](CC(C)C)C(=O)N[C@@H](CC(N)=O)C(=O)N[C@@H](C)CC(=O)N[C@@H](CCC(N)=O)C(=O)N[C@@H](Cc1ccc(O)cc1)C(=O)N[C@@H](CCC(=O)O)C(N)=O here?
Answer: 1 µM (active)

Question: With CC[C@H](C)[C@H](NC(=O)C[C@H](CCC(=O)O)NC(=O)[C@H](CCC(=O)O)NC(=O)[C@H](C)N)C(=O)NCC(=O)N[C@@H](C)C(=O)N[C@@H](CCC(N)=O)CC(=O)N[C@@H](CC(C)C)C(=O)N[C@@H](CCCN=C(N)N)C(=O)N[C@@H](CCCN=C(N)N)CC(=O)N[C@@H](CCSC)C(=O)N[C@@H](C)C(=O)N[C@@H](CC(=O)O)C(=O)N[C@@H](CC(=O)O)CC(=O)N[C@@H](CC(C)C)C(=O)N[C@@H](CC(N)=O)C(=O)N[C@@H](C)CC(=O)N[C@@H](CCC(N)=O)C(=O)N[C@@H](Cc1ccc(O)cc1)C(=O)O (H-AE[β3hE]IGA[β3hQ]LR[β3hR]MAD[β3hD]LN[β3hA]QY-OH) as the compound, how does the IC50 (protein: fusion protein of mouse and human Mcl-1, PDB entry 4bpi) read?
Answer: 0.67 µM (active)

Question: Which IC50 (protein: Mitogen-activated protein kinase kinase kinase 14, PDB entry 4idt) does the source give for Nc1ncc2c(n1)-c1c([nH]c3ccc(Br)cc13)CCC2 here?
Answer: 0.1 µM (active)

Question: Which IC50 (protein: Human Nicotinamide Phosphoribosyltransferase, PDB entry 4o12) does the source give for N#CNC(=NCCCCCCOc1ccc(Cl)cc1)Nc1ccncc1 here?
Answer: 0.002 µM (active)

Question: What does the source list for CCOc1ccc(C(=O)Nc2ccc(F)c([C@@]3(C)NC(N)OCC3(F)F)c2)nc1 (some centres undefined)?
Answer: IC50 (protein: BETA-SECRETASE 2, PDB entry 3zlq): 0.904 µM (active); IC50 (protein: Beta-secretase 1, PDB entry 4j0t): 0.184 µM (active)
